Screening results (PubChem)
The list is not random: actives were taken first. Their share in the collection is about 3.2%.
RE007 growth inh: less growth of the S. pombe RE007 Vpr strain; S. pombe RE007 Vpr strain, BacTiter-Glo ATP luminescence, 24 h; AID 651644; Potency, µM (highest dose often 92.2 µM), inactives show top-dose activity change, negative = less growth, hits mostly inhibitors; 360,000 compounds, 0.21% hits; active = well fitted falling curve with a large enough effect; inconclusive = small, poorly fitted or top-dose-only effect; inactive = no such curve, though single readings can be large or run the other way; note: nearly all actives have a fitted effect of over 50% in size
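Fission yeast RE007 carrying one integrated HIV-1 vpr copy, seeded at OD 0.01 in PMG+AL medium with 23 nL pinned compound. Grown 24 h at 30 degrees; viability read by BacTiter-Glo luminescence after 5 min.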
LmPK inh: blocks Leishmania mexicana pyruvate kinase activity | Q27686 | purified LmPK, Kinase-Glo ATP luminescence, 1 h | Potency, µM (doses to about 57.5 µM), without a hit: at the highest dose activity change, negative = inhibition, usual class: inhibitors | 290,000 compounds, 0.37% hits
Target sequence (Q27686 whole entry, looked up): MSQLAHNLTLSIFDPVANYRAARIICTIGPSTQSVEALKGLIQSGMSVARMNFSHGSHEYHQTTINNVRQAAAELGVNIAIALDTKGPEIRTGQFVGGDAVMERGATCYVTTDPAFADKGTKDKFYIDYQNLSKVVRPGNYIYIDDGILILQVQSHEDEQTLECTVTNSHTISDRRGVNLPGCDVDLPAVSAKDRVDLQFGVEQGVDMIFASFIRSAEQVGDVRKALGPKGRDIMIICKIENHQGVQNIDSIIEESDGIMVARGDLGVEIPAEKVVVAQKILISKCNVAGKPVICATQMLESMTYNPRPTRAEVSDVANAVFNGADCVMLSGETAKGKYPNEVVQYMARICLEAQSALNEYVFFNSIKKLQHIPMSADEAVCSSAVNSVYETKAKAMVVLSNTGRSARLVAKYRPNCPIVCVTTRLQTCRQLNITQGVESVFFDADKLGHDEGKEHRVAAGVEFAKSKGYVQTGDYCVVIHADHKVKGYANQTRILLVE
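Kinase-Glo luminescence read after 1 h RT reaction of 0.1 nM LmPK with 0.5 mM PEP and 0.1 mM ADP. Activity scaled between uninhibited and enzyme-free controls.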
TbPYK inhibitor: T. brucei pyruvate kinase inhibition; TbPYK enzyme, Kinase-Glo Plus ATP luminescence, 45 min; Q57TT1; 410,000 compounds, 0.12% hits; Potency, µM (series often up to 76.8 µM), for the others: top-dose activity, negative = inhibition, actives largely listed as inhibitors; note: nearly all actives have a fitted effect of over 50% in size
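Activity of T. brucei pyruvate kinase was followed by Kinase-Glo Plus luminescence after the enzyme reacted 45 min at room temperature with 130 uM ADP (final) and substrate. Test compounds were added before ADP at multiple concentrations.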
Sm TGR block: blocks Schistosoma mansoni thioredoxin glutathione reductase. 360,000 compounds, 3% hits. AID 485364. Potency, µM (titrated, usually from 114 µM), for inactives: at the highest dose activity change, negative = inhibition, hits mostly inhibitors. purified TGR, DTNB reduction, TNB absorbance 405 nm. Q962Y6; note: nearly all actives have a fitted effect of over 60% in size
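TGR 20 nM + NADPH 100 uM (dispensed conc.), cpd preinc 15 min RT; start with NADPH (500 uM addition) then DTNB (15 mM addition). Kinetic TNB absorbance, 405 nm filter. Four-parameter Hill fit across titration.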
AMA1 RON2 block: disrupts binding of P. falciparum AMA1 to RON2; AlphaScreen AMA1-biotinylated RON2 peptide binding; Potency, µM (highest dose often 58.2 µM), inactives show at the top dose activity change, negative = inhibition, most hits filed as inhibitors; 360,000 compounds, 0.2% hits; AID 720542;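 note: 0% = vehicle wells and -100% = peptide control; nearly all actives have a fitted effect of over 45% in size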
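AMA1 (3D7) with his tag at 25 nM final met compounds first, then biotinylated RON2 peptide at 25 nM; detection used donor plus acceptor beads, 10 µg/mL apiece, read by AlphaScreen after 30 min at room temperature.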
* marks the source's active call; other numbers are inactive results; ? = inconclusive; . = not tested or not shown; [ ] = dose if it differs, or a comment. Unless noted, calls come from the whole dose curve; as a rule, active = well fitted curve in the direction sought with a large enough effect; inconclusive = small, poorly fitted or top-dose-only effect, or another doubt; inactive = no such curve, though single readings can be large; an effect the other way counts as inactive or inconclusive. Unless noted, % is set by controls: 0 for no effect and ±100 for the full control effect; potency is the fitted concentration of half-maximal effect.

SMILES	RE007 growth inh	LmPK inh	TbPYK inhibitor	Sm TGR block	AMA1 RON2 block
CCCSC1=N/C(=C\C=C\c2ccco2)C(=O)S1	-11.8%	8.7%	-10.2%	31.6µM*	11.2µM*
O=C(O)c1ccccc1C(=O)NNc1ccc(F)cc1	299.4%	-3.2%	-1.6%	50.1µM*	-0.6%
CCc1ccc(-n2c(=O)c3c4c(sc3n(CC(=O)N3CCC(C)CC3)c2=O)CCC4)cc1	.	.	-0.7%	-3.3%	.
COc1ccc(Nc2nc3ccccc3nc2NS(=O)(=O)c2ccc(Cl)cc2)cc1OC	.	.	-6.7%	-23.4%	.
Oc1ccc(N=C/C=C/c2cccc(Br)c2)cc1-c1nc2ccccc2s1	-20.3%	-8.5%	-23.9%	39.8µM*	21.3%
CCOC(=O)c1c(C)oc2c1c(CN1CCN(C(=O)OCC)CC1)c(O)c1ccccc12	-16.0%	0.8%	-11.1%	0.562µM*	?
O=C1CC(Sc2ccc(Cl)cc2)C(=O)N1Cc1ccncc1 (stereo not drawn)	-14.3%	5.2%	1.3%	7.08µM*	9.3%
O=C(CNC(=O)c1ccccc1)OC(C(=O)c1ccccc1)c1ccccc1 (stereo not drawn)	-8.1%	-1.9%	2.3%	-3.2%	5.7%
COc1ccc(CCn2c(N)c(C(=O)NCc3ccco3)c3nc4ccccc4nc32)cc1OC	-7.9%	6.7%	-10.2%	15.8µM*	50.1%
CCOC(=O)c1c(C)oc2c1c1c(c3ccccc32)OCN(Cc2ccccn2)C1	-24.4%	-0.3%	-7.0%	0.355µM*	51.0%
CCO/N=C(\N)c1[nH]ncc1Br	12.9%	3.0%	3.9%	-2.6%	3.5%
Cc1ccccc1-c1noc(CCC(=O)NCc2ccco2)n1	3.0%	6.1%	-6.3%	28.2µM*	6.9%
CC(=O)n1cc(Nc2ccccc2C(=O)O)c2ccccc21	-16.8%	4.6%	-0.4%	-12.2%	15.6%
Cc1ccc(-c2cc(C(=O)NCc3ccco3)c3ccccc3n2)s1	1.7%	5.9%	?	28.2µM*	8.6%
COc1ccc(-c2cc(N)n(S(=O)(=O)c3c(F)c(F)c(F)c(F)c3F)n2)cc1OC	14.8%	2.1%	-6.9%	2.51µM*	16.3%
Cc1nc2nc(N)nn2c(C)c1C/C=C/c1ccccc1	10.5%	-6.1%	1.1%	15.8µM*	-0.2%
CN1CCN(C(=O)C2=C[C@H](c3csc4ccccc34)C[C@H](OCCCCO)O2)CC1	-12.8%	6.9%	-0.3%	39.8µM*	1.5%
COC(=O)c1cc(C)nc2c1c(=O)nc(SCc1ccccc1F)n2C1CC1	.	.	-0.7%	-1.3%	.
CC(C(=O)NC1C(=O)N2C(C(=O)O)=C(CSc3nnnn3C)CSC12)n1cc(Br)cn1 (stereo not drawn)	9.7%	-1.1%	-4.0%	0.562µM*	53.8%
COc1ccc(Nc2c3c(nc4ccc(NC(=O)c5cc(Cl)ccc5OC)cc24)CCCC3)cc1OC	.	.	4.2%	16.2%	.
CN1CCN(Cc2cc(C(C)(C)C)c(O)c(C(C)(C)C)c2)CC1	8.1%	6.3%	-11.5%	3.55µM*	-18.8%
COc1cc(O)c(C(CCN2CCN(c3ccccc3)CC2)c2ccc(N(C)C)cc2)c(OC)c1 (stereo not drawn)	-8.7%	1.3%	2.3%	5.2%	11.2µM*
COC(=O)C[C@H]1c2ccccc2C2=C(C[C@@H](C)[C@H]3C(=O)NC(=O)[C@@H]23)N1C(=O)OC	.	1.9%[11.5 µM]	.	.	.
O=C(Nc1ccc2nn(-c3ccc(F)cc3)nc2c1)c1cccc2c(Cl)cccc12	.	.	-1.9%	47.5%	.
CC1=C([N+](=O)[O-])C(c2ccccc2)C2=C(N1)c1ccccc1C2=O (stereo not drawn)	-3.4%	-10.2%	-11.1%	14.1µM*	?
O=C(C1=C[C@H](c2ccc(Br)cc2)C[C@H](OCCCCO)O1)N1CCOCC1	-8.8%	7.1%	4.5%	35.5µM*	60.5%
CCCC(=O)N1c2ccccc2[C@@H](N(C(C)=O)c2ccccc2)C[C@H]1C	2.9%	-4.1%	2.4%	0.0%	-2.4%
COc1cc(C2OC(=O)c3c2ccc(OC)c3OC)ccc1O (stereo not drawn)	.	.	.	28.2µM*	.
CCc1c(C)sc2c1CCN(C(=O)Nc1cc(C)ccc1OC)C2c1ccc(F)cc1 (stereo not drawn)	.	.	0.1%	7.7%	.
